Here are results for seven compounds from PubChem BioAssay (NCI).

Values joined by “and” are separate entries in the source; they are usually repeats but may differ in a detail not shown here. Equal entries are not always repeated. This is part of a sample that, as a whole, favours compounds with a hit. Of some 83,000 tested, about 20% had one in any assay.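 Values shown are percent growth following 48 h exposure of cells in 96-well plates to a single concentration of compound; below 10 was considered active.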 Active and inactive are the calls of the source.

What all share (test): NCI-60 one-dose screen, 48 h (100 = growth as untreated, 0 = no growth, -100 = all killed)
Experiment [1] has as its system HCT-15 colon. The settings on record: 10 µM unless noted.
Experiment [2] has as its system HT29 colon. The conditions noted are these: 10 µM unless noted.
Experiment [3] concerns SNB-75 CNS. The settings on record: 10 µM unless noted.
In experiment [4] the test system is SNB-19 CNS. The settings on record: 10 µM unless noted.
Experiment [5] deals with U251 CNS. The settings on record: 10 µM unless noted.
Experiment [6] relates to PC-3 prostate. The settings on record: 10 µM unless noted.
Experiment [7] has as its system SK-MEL-5 melanoma. The conditions noted are these: 10 µM unless noted.
The test system of experiment [8] is UACC-62 melanoma. The settings on record: 10 µM.
Experiment [9] deals with LOX IMVI melanoma. The conditions noted are these: 10 µM unless noted.
Experiment [10] has as its system SK-MEL-2 melanoma. The settings on record: 10 µM unless noted.
Experiment [11] concerns EKVX NSCLC. The settings on record: 10 µM unless noted.
Experiment [12] concerns SN12C renal. The settings on record: 10 µM unless noted.
Experiment [13] concerns UO-31 renal. The settings on record: 10 µM unless noted.
In experiment [14] the test system is TK-10 renal. The settings on record: 10 µM.
For experiment [15], the system named is CAKI-1 renal. The conditions noted are these: 10 µM unless noted.
In experiment [16] the test system is A498 renal. The settings on record: 10 µM unless noted.
The subject of experiment [17] is HL-60(TB) leukemia. The settings on record: 10 µM unless noted.
The subject of experiment [18] is MOLT-4 leukemia. The conditions noted are these: 10 µM unless noted.
Experiment [19] deals with SR leukemia. The conditions noted are these: 10 µM unless noted.
Experiment [20] has as its system SK-MEL-28 melanoma. The settings on record: 10 µM.

As for `CC1=C(CO)C2=C(C)C3(CC3)[C@@](C)(O)C(=O)C2=C1`, the growth in experiment [1] was -22.2% (active); in experiment [2], -17.8% (active); in [3], -83.8% (active); in [4], 11.3% (inactive); in experiment [5], 2.57% (active); in [6], -18.8% (active). Moreover, the growth in experiment [7] is -84.1% (active); in experiment [8] it was -81.5% (active); in [9], 22.8% (inactive); in experiment [10] it was -46.8% (active); in experiment [11], 0.643% (active); in experiment [12], 20.5% (inactive). Also, the growth in experiment [13] was -40.5% (active); in experiment [14], -23.3% (active); in experiment [15], -17% (active); in [16] it was -66.5% (active); in experiment [17], -32.9% (active); in [18] it was 16% (inactive). Moreover, in [19], the growth was 21.4% (inactive).

Turning to `CCOC(=O)C(NC(=O)C(Cc1ccc(N(CCCl)CCCl)cc1)NC(C)=O)C(C)C` (stereo unspecified), the growth in experiment [1] is 94.9% (inactive); in experiment [2], 67.1% (inactive); in [3], 85.9% (inactive); in experiment [4], 90.6% (inactive); in [5], 73.7% (inactive); in [6] it was 67.4% (inactive). In addition, the growth in [7] was 97.7% (inactive); in experiment [8], 83.1% (inactive); in [9] it was 66.1% (inactive); in experiment [20], 101% (inactive); in [10] it was 92.7% (inactive); in [11], 97.6% (inactive). For the same compound, the growth was 76.2% (inactive) in experiment [12]; 82.5% (inactive) in experiment [13]; 95.5% (inactive) in [14]; 40.8% (inactive) in experiment [15]; 107% (inactive) in experiment [16]; 44.9% (inactive) in [17]. The growth in [18] was 56.6% (inactive); in experiment [19], 28.2% (inactive).

Take `COc1ccc(OC)c(/C=C/[N+](=O)[O-])c1`: the growth in experiment [1] is -13.4% (active); in experiment [2] it was -29.5% (active); in experiment [3], 33.7% (inactive); in experiment [4] it was 41.8% (inactive); in experiment [5], -27.2% (active); in experiment [6] it was -29.4% (active). For the same compound, the growth in [7] was -16.2% (active); in experiment [8], -22.3% (active); in experiment [9], -48.5% (active); in experiment [20], -20% (active); in [10], 1.51% (active); in [11], 67.7% (inactive). Besides, the growth in [12] is 15.9% (inactive); in experiment [13] it was -81.9% (active); in [14], -31.9% (active); in experiment [15] it was -3.49% (active); in experiment [16], 18.5% (inactive); in experiment [17], 1.04% (active). Besides, the growth is -4.18% (active) in [18] and -13% (active) in experiment [19].

Turning to `CC(=O)O[C@H]1C[C@@H]2OC3C=C(C)CCC3(C)[C@@]1(C)[C@@]21CO1` (stereo partly specified), the growth in [1] is -0.358% (active) and -0.281% (active); in [2], -32.2% (active) and -30.6% (active); in [3], 11.2% (inactive) and -18.3% (active); in experiment [4], -0.212% (active) and 0.0305% (active); in [5], -8.47% (active) and -17.4% (active); in [6], -2.24% (active) and -4.21% (active). Further, the growth in [7] is -47.8% (active) and -66.8% (active); in experiment [8] it was -16.6% (active) and -10.1% (active); in [9], -58.9% (active) and -21.5% (active); in [20], -24.3% (active) and -29.8% (active); in [10], -72.2% (active) and -53.9% (active); in experiment [11], -13.7% (active) and -15.6% (active). Also, the growth was -9.69% (active) and 0.846% (active) in [12]; -5.32% (active) and -11.9% (active) in experiment [13]; -18.9% (active) and -20.4% (active) in [14]; -16.9% (active) and -24.9% (active) in experiment [15]; -38.7% (active) in [16]; -42% (active) in experiment [17]. The growth in experiment [18] was -15.6% (active) and -30.2% (active); in experiment [19], -17.5% (active).

For the compound `CC1=C2C(=O)[C@H]3[C@@H](CC=C4C[C@@H](O)CC[C@@]43C)[C@@H]2CC[C@]12O[C@@H]1C[C@H](C)CN[C@H]1[C@H]2C`, the growth is 94.2% (inactive) in [1]; 82.6% (inactive) in experiment [2]; 68.6% (inactive) in [3]; 106% (inactive) in experiment [4]; 107% (inactive) in [5]; 96.8% (inactive) in experiment [7]. Besides, the growth in experiment [8] was 112% (inactive); in experiment [9] it was 96.4% (inactive); in [20], 118% (inactive); in experiment [10] it was 2.09% (active); in experiment [11], 94.3% (inactive); in experiment [12], 102% (inactive). For the same compound, the growth was 72.6% (inactive) in [13]; 108% (inactive) in [14]; 103% (inactive) in experiment [15]; 103% (inactive) in experiment [16]; 115% (inactive) in experiment [17]; 96.9% (inactive) in experiment [18]. Also, the growth in experiment [19] was 95.2% (inactive).

As to `COC1CC(CC2CCC(C)C(C(C)C(=O)O)O2)OC2(OC(C)(C3CCC(C)(C4OC(C5OC(O)(CO)C(C)CC5C)CC4C)O3)CC2C)C1C` (stereo unspecified), the growth in [1] was 5.7% (active); in [2], -0.662% (active); in experiment [3], -60.6% (active); in experiment [4], -2.87% (active); in [5] it was 3.01% (active); in experiment [6] it was 5.39% (active). Further, the growth in experiment [7] is -96.3% (active); in experiment [8], -98.8% (active); in experiment [9], 11.3% (inactive); in experiment [10], -61.3% (active); in [11], 19.1% (inactive); in experiment [12], 17.1% (inactive). Moreover, the growth in experiment [13] was 13.3% (inactive); in experiment [14], 4.27% (active); in [15], 8.78% (active); in experiment [16] it was -68.8% (active); in experiment [17] it was -56% (active); in experiment [18], -36.2% (active). Besides, in experiment [19], the growth is -28.8% (active).

As to `Oc1cc[c]([Hg][Cl])cc1`, the growth in experiment [1] is 91.4% (inactive); in experiment [2], 100% (inactive); in experiment [3], 92.3% (inactive); in experiment [4] it was 100% (inactive); in experiment [5] it was 85.9% (inactive); in [6] it was 99.7% (inactive). For the same compound, the growth in experiment [7] was 74.5% (inactive); in experiment [8], 92.1% (inactive); in experiment [9], 71.3% (inactive); in experiment [20], 74.5% (inactive); in experiment [10], 70.2% (inactive); in experiment [12], 98.9% (inactive). Moreover, the growth in [13] was 100% (inactive); in experiment [14], 110% (inactive); in [15], 110% (inactive); in [16], 107% (inactive); in experiment [17] it was 102% (inactive); in [18] it was 65.2% (inactive). Besides, the growth in experiment [19] was 38.2% (inactive).
